# Several values for one entry are separate records, joined by “and”; a condition that tells them apart may be missing. Identical values can stand only once. Inconclusive results are not listed. A number with no mark means an inactive call. Activity calls are given as the source filed them. The call rests on the fitted dose curve; in most records, active means well fitted curve in the direction sought with a large enough effect; inconclusive means small, poorly fitted or top-dose-only effect, or another doubt; inactive means no such curve, though single readings can be large; an effect the other way counts as inactive or inconclusive.
# Columns and labels:
# [1] = Viability qHTS for spleen associated tyrosine kinase inhibitor (SYKi) naive MV4-11 cells (AID 1963823); further: nearly all actives have a fitted effect of over 40% in size
# Outline: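 SYK inhibitor-naive MV4-11 cells, 500 per well, exposed to compounds for 72 hr at 37 C, 5% CO2. Viability read as CellTiter-Glo luminescence after 10 min at room temperature.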
# [2] = Quantitative highthroughput screen to assess conditional lethalithy of NOMO1 cells grown in RPMI1640 with untreated serum (RPMI+s) (AID 1963876); further: nearly all actives have a fitted effect of over 35% in size;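 on Viability: 100% = DMSO wells and 0% = empty wells without cells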
# Outline: (§1)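 Each medium arm—HPLM with 10% dialyzed FBS, or RPMI1640 with 5 mM glucose and 10% untreated or dialyzed FBS—was screened against an 11-point, 3-fold compound titration for 48 h at 37 °C, with CellTiter-Glo luminescence as endpoint.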
# [3] = Quantitative highthroughput screen to assess conditional lethalithy of NOMO1 cells grown in RPMI1640 with dialyzed fetal bovine serum (RPMI+ds) (AID 1963877); further: nearly all actives have a fitted effect of over 30% in size;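 on Viability: series mostly up to about 46 µM; 100% = DMSO control wells and 0% = empty wells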
# Outline: as §1
# [4] = Quantitative highthroughput screen to assess conditional lethalithy of P12 Ichikawa cells grown in Human Plasma-Like Medium with dialyzed fetal bovine serum (HPLM+ds) (AID 1963879); conditions: Potency: viability; further: nearly all actives have a fitted effect of over 35% in size; on Viability: series mostly up to about 46 µM
# Outline: as §1
# [5] = Quantitative highthroughput screen to assess conditional lethalithy of P12 Ichikawa cells grown in RPMI1640 with dialyzed fetal bovine serum (RPMI+ds) (AID 1963880); conditions: Potency: P12-Ichikawa viability; further: nearly all actives have a fitted effect of over 35% in size;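 on Viability: 100% = DMSO wells and 0% = empty wells on each plate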
# Outline: as §1
# [6] = Quantitative highthroughput screen to assess conditional lethalithy of SEM cells grown in Human Plasma-Like Medium with dialyzed fetal bovine serum (HPLM+ds) (AID 1963882); further: nearly all actives have a fitted effect of over 35% in size; on Viability: series mostly up to about 46 µM
# Outline: as §1
# [7] = Quantitative highthroughput screen to assess conditional lethalithy of SEM cells grown in RPMI1640 with unreated serum (RPMI+s) (AID 1963883); further: nearly all actives have a fitted effect of over 35% in size;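 on Viability: 100% = DMSO wells and 0% = empty wells without cells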
# Outline: as §1
# [8] = Quantitative highthroughput screen to assess conditional lethalithy of SEM cells grown in RPMI1640 with dialyzed fetal bovine serum (RPMI+ds) (AID 1963884); further: nearly all actives have a fitted effect of over 35% in size;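 on Viability: series mostly up to about 46 µM; 100% = DMSO control wells and 0% = empty wells without cells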
# Outline: as §1
# [9] = Cellular viability qHTS for adrenocortical cancer (ACC) cell line SW-13 (AID 1963989); conditions: SW-13 ACC cells viability, CellTiter-Glo, 48 h; activity (max response): stronger effect = lower value; further: nearly all actives have a fitted effect of over 65% in size;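 on activity (max response): cells grown in serum-free medium with ITS supplement; on the % scale 0 is the no-effect control and ±100 the full control effect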
# Outline: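 Here, serum-free SW-13 cultures were dosed up to 46 uM. Following 48 h, ATP-dependent luminescence (CellTiter-Glo) reported viable cells, and logistic modeling produced IC50 values.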
# [10] = Quantitative highthroughput screen to assess conditional lethalithy of NOMO1 cells grown in Human Plasma-Like Medium with dialyzed fetal bovine serum (HPLM+ds) (AID 1963878); further: nearly all actives have a fitted effect of over 35% in size
# Outline: as §1
# [11] = Cellular viability qHTS for adrenocortical cancer (ACC) cell line NCI-H295R (AID 1963990); further: nearly all actives have a fitted effect of over 60% in size;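 on activity change, negative = viability loss: 0% = DMSO only wells and -100% = full killing with cytotoxic reference compound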
# Outline: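 Viability of NCI-H295R after 48 h of treatment (final up to 46 uM) measured through cellular ATP luminescence.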
# [12] = Quantitative highthroughput screen to assess conditional lethalithy of P12 Ichikawa cells grown in RPMI1640 with untreated serum (RPMI+s) (AID 1963881); conditions: Potency: viability; further: nearly all actives have a fitted effect of over 35% in size;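 on Viability: series mostly up to about 46 µM; 100% = DMSO wells and 0% = empty wells without cells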
# Outline: as §1
# Potency means the concentration at half of the fitted maximal effect.
SMILES,Potency [1],Potency [2],Potency [3],Potency [4],Potency [5],Potency [6],Potency [7],Potency [8],Potency [9],Potency [10],Potency [11],Potency [12],activity (max response) [9],"activity change, negative = viability loss [11]"
O=c1[nH]nc(OCCCc2ccc(Cl)cc2)c(NCc2cccnc2)c1Br,4.11 µM (active),11.8 µM (active),5.9 µM (active),5.9 µM (active),5.26 µM (active),0.743 µM (active),6.62 µM (active),14.8 µM (active),7.94 µM (active),–,–,–,–,–
Cc1ccc(NC(=O)c2ccc(CN3CCN(C)CC3)cc2)cc1Nc1nc(-c2cccnc2)cs1,11.6 µM (active) and 14.8 µM (active),inactive,–,–,–,–,–,–,25.1 µM (active),0.372 µM (active),22.4 µM (active),–,–,–
O[C@@H](COc1cccc2ncccc12)CN1CCN(C2c3ccccc3[C@@H]3[C@H](c4ccccc42)C3(F)F)CC1 (some centres undefined),5.9 µM (active) and 9.2 µM (active),inactive,inactive,inactive,inactive,inactive,–,inactive,20.6 µM (active),–,3.55 µM (active),inactive,–,–
CC(C)C[C@H](NC(=O)CNC(=O)c1cc(Cl)ccc1Cl)B(O)O,0.0934 µM (active),–,0.418 µM (active),–,–,–,–,–,2 µM (active),–,0.398 µM (active),–,–,–
Cc1nccn1CC1CCc2c(c3ccccc3n2C)C1=O (centres undefined),inactive,inactive,inactive,inactive,inactive,–,inactive,inactive,–,–,inactive,inactive,-14.2%,–
COc1ccc(OC)c(-c2nnc3ccc(-c4ccc(OC)c(O[C@@H]5CCOC5)c4)nn23)c1,2.63 µM (active),inactive,inactive,inactive,–,–,–,inactive,5.01 µM (active),–,–,–,–,–
NS(=O)(=O)NCCNc1nonc1C(=Nc1ccc(F)c(Br)c1)NO,inactive,2.63 µM (active),8.31 µM (active),2.34 µM (active),8.31 µM (active),16.6 µM (active),3.31 µM (active),9.33 µM (active),–,–,inactive,5.24 µM (active),-16.2%,–
C=CC(=O)Nc1cccc(Oc2nc(Nc3ccc(N4CCN(C)CC4)cc3OC)ncc2Cl)c1,1.64 µM (active) and 1.66 µM (active),inactive,–,–,–,–,3.72 µM (active),–,8.91 µM (active),–,8.91 µM (active),–,–,–
Cn1cc(C2=C(c3c4n(c5ccccc35)CCC(CN)C4)C(=O)NC2=O)c2ccccc21 (centres undefined),2.15 µM (active),–,18.7 µM (active),–,–,–,–,11.8 µM (active),–,–,–,–,-20.5%,-2.33% [at 9.17 µM]
N#Cc1ccnc(N2C(=O)CC[C@H]2C(=O)N(c2cncc(F)c2)[C@H](C(=O)NC2CC(F)(F)C2)c2ccccc2Cl)c1,inactive,2.34 µM (active),–,1.48 µM (active),–,3.31 µM (active),1.32 µM (active),3.31 µM (active),–,–,inactive,2.95 µM (active),–,–
Cc1cccc(Nc2ccncc2S(=O)(=O)NC(=O)NC(C)C)c1,inactive,inactive,inactive,inactive,inactive,inactive,inactive,inactive,–,–,inactive,inactive,-3.35%,–
C[C@H]1COc2c(N3CCN(C)CC3)c(F)cc3c(=O)c(C(=O)O)cn1c23,inactive,–,23.5 µM (active),8.33 µM (active),–,–,13.2 µM (active),1.32 µM (active),–,–,inactive,4.18 µM (active),6.21%,–
CCCCCCNC(=O)n1cc(F)c(=O)[nH]c1=O,1.05 µM (active),inactive,9.35 µM (active),–,–,inactive,16.6 µM (active),–,–,–,inactive,–,8.7% and -4.78%,–
COc1cc2c(cc1-c1c(C)noc1C)ncc1[nH]c(=O)n([C@H](C)c3ccccn3)c12,0.206 µM (active),3.32 µM (active),–,5.9 µM (active),–,1.87 µM (active),1.87 µM (active),1.48 µM (active),–,–,–,–,-16.6%,–
CN(C)C(=O)C(CCN1CCC(O)(c2ccc(Cl)cc2)CC1)(c1ccccc1)c1ccccc1,16.8 µM (active) and 14.8 µM (active),–,20.9 µM (active),–,–,–,–,–,5.17 µM (active),–,1.84 µM (active) and 28.2 µM (active),–,–,–
CC(C)(C)c1cc(NC(=O)Nc2ccc(-c3cn4c(n3)sc3cc(OCCN5CCOCC5)ccc34)cc2)no1,inactive,inactive,inactive,inactive,inactive,–,–,–,–,–,–,inactive,1.45%,–
CC(=O)OCCN1C(=O)c2c(C)nc3ccc(S(=O)(=O)N4CCOCC4)cc3c2C1=O,inactive,0.264 µM (active),–,2.64 µM (active),3.32 µM (active),inactive,inactive,inactive,–,–,inactive,–,-3.53%,–
COc1cc2ncnc(Nc3cccc(Cl)c3)c2cc1OC,4.61 µM (active) and 5.17 µM (active),–,–,4.69 µM (active),–,0.332 µM (active),–,0.372 µM (active),5.62 µM (active),4.69 µM (active),–,–,–,–
CCOC(=O)C1=C[C@]2(CC)CCCN3CCc4c(n1c1ccccc41)[C@@H]32,13.3 µM (active),–,–,inactive,–,inactive,–,inactive,–,–,–,–,–,–
CC1(C)CCC(C)(C)c2cc(NC(=O)c3ccc(C(=O)O)cc3)ccc21,inactive,–,–,inactive,–,inactive,inactive,inactive,–,–,inactive,inactive,-9.24%,–
